Measured values from PubChem BioAssay (NCI).
The panel holds about 83,000 compounds, 20% with a hit somewhere; the sample as a whole holds those more often.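 Testing used 96-well plates and a 48-hour single-concentration exposure. Example: -40 means 40% of the starting cells died.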 Unmarked numbers belong to inactive results. The source made the active and inactive calls.

These molecules were tested on A549/ATCC NSCLC (assay: NCI-60 one-dose screen, 48 h (100 = growth as untreated, 0 = no growth, -100 = all killed)). Details: 10 µM unless noted.
Method: Growth inhibition of the A549/ATCC human Non-Small Cell Lung tumor cell line is measured as a screen for anti-cancer activity. Cells are grown in 96 well plates and exposed to the test compound for 48 hours. Compounds are tested at a single concentration, which is 10^-5 M for most compounds. The reported endpoint is percent growth (GI% or GIPRCNT), where numbers from 0 - 100% represent growth inhibition, and numbers from -100% - 0 represent cell death. For example, a value of 40 represents 60% growth inhibition. A value of 0 means no net growth occurred over the course of the experiment. A value of -40 indicates 40% of cells at the beginning of the experiment died by the end of the experiment. A value of -100 means all cells are dead at the end of the experiment.
NCI-60 Human Tumor Cell Lines Screen was performed using the standard one-dose NCI protocol, which is described in more detail at https://dtp.cancer.gov/discovery_development/nci-60/default.htm.
Compounds with GIPRCNT values below 10 were considered active. Activity score was based on GIPRCNT using the following formula: […]
Score is 0 for GIPRCNT values of 100 or above, 50 for GIPRCNT values of 0, and 100 for GIPRCNT values of -100.

Row | Compound | growth
1 | Nc1ccc(Cl)cc1 | 78.7%
2 | CCC1(C)CC(CCNCc2ccccc2O)(c2ccc(C)cc2)CCO1 (stereo not given) | 101%
3 | Clc1ccc(N2COOC3(OOC2)C2CC4CC(C2)CC3C4)cc1 | 47.4%
4 | C=CCc1cc2c(cc1OCC)OCO2 | 88.9%
5 | C[N+](C)(C)Cc1cc(Cl)ccc1O | 94.6%
6 | CCCCCCCCCCCCCCCCCCOc1ccccc1COP(=O)(O)OOCC[N+](C)(C)C | 35.1%
7 | CC(=O)Nc1ccc(NC(=O)c2ccc([As](O)O)cc2)cc1 | 114%
8 | CCC1CN1CCCCN1CC1CC (stereo not given) | 104%
9 | COC(=O)[C@H](C[C@H](Cc1ccccc1)NC(=O)c1csc([C@@H](C[C@H](C(C)C)N(C)C(=O)[C@@H](NC(=O)[C@H]2CCCCN2C)C(C)C)OC(C)=O)n1)NC(=O)OCc1ccccc1 | 18.8% [8.5 µM]
10 | [Cl][Hg][n]1c(-c2ccco2)nc2ccccc21 | 100%
11 | Fc1ccc(C2=CCNCC2)cc1 | 113%
12 | c1cnc2[nH]cc(-c3csc(-c4cn(CCCCN5CCCCC5)c5ccccc45)n3)c2c1 | 83.6%
13 | CO[C@H](C(=O)O)[C@@H]1Cc2cc3cc(OC4CC(OC5CC(O)C(O)C(C)O5)C(O)C(C)O4)c(C)c(O)c3c(O)c2C(=O)[C@H]1OC1CC(OC2CC(OC3CC(C)(O)C(O)C(C)O3)C(O)C(C)O2)C(O)C(C)O1 (stereo not given in full) | 13.7%
14 | Clc1ccc2nnnn2n1 | 77.3%
15 | CC(C)=CCC[C@H](C(=O)O)[C@@H]1CC[C@]2(C)C3=C(CC[C@@]12C)[C@@]1(C)CC[C@H](O)C(C)(C)[C@@H]1CC3 | 81.8%
16 | COC(=O)[C@@H](C)C[C@H](Cc1ccccc1)NC(=O)c1nc([C@@H](C[C@H](C(C)C)N(C)C(=O)[C@@H](NC(=O)[C@H]2C[C@H](O)CCN2C)C(C)C)OC(C)=O)sc1C(C)C | 10.7%
17 | COc1cc(NCCCN=C(N)N)c2ncccc2c1 | 84.8%
18 | COc1ccc(N(CC(=O)NCCC[Te]c2ccccc2)C(=O)CCSC2=C(C)C(=O)c3ccccc3C2=O)cc1 | -52.4% (active)
19 | C=CC1=C[C@@H]2[C@@H]3O[C@]4(CC[C@H](O4)[C@@H](C)C[C@@H](O)C3=O)C[C@H](O)C3=NCC[C@@]32CC1 | -3.33% (active)
20 | Cn1cc(C=O)c2nccnc21 | 96.8%

Row | Compound | growth
21 | CC(=O)c1ccc(C(=O)NCC2CCC3(CC2)OOC2(CCCCC2)OO3)cc1 | 23.5%
22 | CCCc1cc(O)c2c3c(c(=O)oc2c1)CN(C)CC3 | 29.1%
23 | COC(=O)C12CC(NC(=O)c3csc([C@@H](C[C@H](C(C)C)N(C)C(=O)[C@@H](NC(=O)[C@H]4CCCCN4C)C(C)C)OC(C)=O)n3)(C1)C2 | 16.6%
24 | CCOC(=O)[C@@H](C)C[C@H](Cc1ccccc1)NC(=O)c1csc([C@@H](C[C@H](C(C)C)N(C)C(=O)[C@H](CC)NC(=O)[C@H]2CCCCN2C)OC(C)=O)n1 | 7.92% (active)
25 | C[S+]1C=Cc2ccccc2C1c1ccc(Cl)cc1 (stereo not given) | 78.9%
26 | Cc1cnc(/C=C/C(=O)O)cc1-c1cc2c(cc1C)C(C)(C)CCC2(C)C | 63.3%
27 | O=C(CC1(O)C(=O)Nc2ccccc21)c1ccc(C(=O)NCC2CCC3(CC2)OOC2(CCCCC2)OO3)cc1 (stereo not given) | 57.9%
28 | COC(=O)C12CC(NC(=O)c3csc([C@@H](C[C@H](C(C)C)N(C)C(=O)[C@@H](NC(=O)[C@H]4CCCCN4C)C4CC4)OC(C)=O)n3)(C1)C2 | 13%
29 | NC(=O)c1c(Br)n(C2OC(CO)C(O)C2O)c2ncnc(N)c12 (stereo not given) | 12.9%
30 | CC[C@H](C)[C@H](NC(=O)[C@H]1CCCCN1C)C(=O)N(C)[C@H](C[C@@H](OC(C)=O)c1cccc(C(=O)N[C@@H](Cc2ccccc2)C[C@H](C)C(=O)O)n1)C(C)C | 11.4%
31 | COC(=O)[C@@]1(C)CC[C@]2(C)CC[C@]3(C)C4=CC=C5C(=CC(=O)C(O)=C5C)[C@]4(C)CC[C@@]3(C)[C@@H]2C1 | -92.9% (active)
32 | CN(C)C(=O)Oc1ccccc1-c1ccccc1 | 87.7%
33 | COC(C(=O)[C@@H](O)[C@@H](C)O)[C@@H]1Cc2cc3cc(O[C@H]4C[C@@H](O[C@H]5C[C@@H](O)[C@H](O)C(C)O5)[C@H](O)C(C)O4)c(C)c(O)c3c(O)c2C(=O)[C@H]1O[C@H]1C[C@@H](O[C@H]2C[C@@H](O[C@H]3C[C@@H](O)[C@@H](O)C(C)O3)[C@@H](O)C(C)O2)[C@H](O)C(C)O1 (stereo not given in full) | 2.42% (active)
34 | O=c1[nH]c2ccc([N+](=O)[O-])cc2c(=O)o1 | 107%
35 | COc1ccc2c(c1)c(-c1nc(-c3cn(C)c4ncccc34)cs1)cn2CCCCN1CCCCC1 | -56.4% (active)
36 | CC1(C)N=C(N)N=C(N)N1c1ccc(CCCCc2ccc(Cl)c(S(=O)(=O)F)c2)c(Cl)c1 | 15.4%
37 | C[C@@H]1C[C@@]2(C)[C@@H](CC[C@@H]3[C@@H]2CC[C@]2(C)C(=O)CC[C@@H]32)CC1=O | 82.7%
38 | CC(=O)O[C@H]1CC[C@@]2(C)C(=CC[C@H]3[C@@H]4C[C@@H](N5CC5)[C@H](C(C)=O)[C@@]4(C)CC[C@@H]32)C1 | 100%
39 | O=[As](O)(O)c1ccccc1[As](=O)(O)O | 91.8%
40 | CC(C)=CCC/C(C)=C/C=N\N=C(/N)N[N+](=O)[O-] | 97.4%
